{
  "source": "PubChem BioAssay (Tox21)",
  "note": "Results filed as inconclusive are left out. Activity calls are given as the source filed them. The call rests on the fitted dose curve; in most records, active means well fitted cell-killing curve with a large enough effect in the repeat runs (not every such curve was filed as active); inconclusive means weak or mixed curves, or effect the other way; inactive means no such curve, though single readings can be large or run the other way. On the % scale 0 is the no-effect control and ±100 the full control effect; potency means the concentration at half of the fitted maximal effect.",
  "data": [
    {"experiment": "qHTS assay to identify small molecule antagonists of the estrogen related receptor signaling pathway with the pleiotropic PPARgamma coactivator (PGC) from Tox21 10K library - cell viability counter screen (AID 1224840); further: nearly all actives have a fitted effect of over 40% in size", "details": "PGC/ERR reporter cells viability, CellTiter-Fluor, 17.5 h; series mostly up to 92.4 µM; viability change, negative = cytotoxic: at the top concentration", "description": "National Center for Advancing Translational Sciences [NCATS]\nNIH Chemical Genomics Center [NCGC]\nU.S. Environmental Protection Agency [EPA]\nNational Institutes of Environmental Health Sciences [NIEHS]\nNational Toxicology Program [NTP]\nU.S. Food and Drug Administration [FDA]\nEstrogen related receptors (ERRs), the first orphan nuclear receptors discovered, play an important role in the control of cellular energy metabolism. ERRs are required for high-energy production in response to the environmental challenges. The pleiotropic PPARgamma coactivator (PGC) is a major partner of ERR and a key regulator in energy homeostasis. Together they have been implicated in the etiology of metabolic disorders such as Type 2 diabetes and metabolic syndrome. ERR-alpha was also identified as an adverse marker for breast cancer progression; ERR-alpha-positive tumors have a poor prognosis. To screen and to identify environmental compounds that perturb the ERR and PGC/ERR signaling pathways could provide valuable information for potential therapeutic or preventive measures in the treatment of metabolic disease. To differentiate true PGC/ERR antagonists or agonist from cytotoxic substances, the assay is multiplexed with cell viability assay.\nTox21 Assay Protocol Summary:\nThe PGC/ERR cells were dispensed at 2,000 cells/5 ul/well in 1536-well white plates using a Multidrop dispenser. After the assay plates were incubated at a 37 C/5% CO2 incubator for 6 hours, 23 nL of compounds dissolved in DMSO, positive and negative controls or DMSO only was transferred to the assay plate by a pin tool. The plates were incubated at 37 C for 17.5 hours. 1 ul/well of CellTiter-Fluor reagent was added into the assay plates using a Flying Reagent Dispenser. After 30-minute incubation at 37 C/5% CO2, the fluorescence intensity in the plates was measured using a ViewLux plate reader.", "values": [
      {"smiles": "CC(C)NCC(O)c1cc(O)cc(O)c1", "note": "(stereo not given)", "viability change, negative = cytotoxic": "15.9% [at 42.5 µM] (inactive)"},
      {"smiles": "CCCc1ccccc1", "viability change, negative = cytotoxic": "4.99% (inactive)"},
      {"smiles": "C[C@@H](C1=C(CCN(C)C)Cc2ccccc21)c1ccccn1", "viability change, negative = cytotoxic": "-0.116% [at 42.5 µM] (inactive)"},
      {"smiles": "CC(=O)OC/C=C/c1ccccc1", "viability change, negative = cytotoxic": "7.73% (inactive)"},
      {"smiles": "C1=Cc2ccccc2C1", "viability change, negative = cytotoxic": "-0.0097% (inactive)"},
      {"smiles": "CN(C)CC/C=C1\\c2ccccc2COc2ccccc21", "viability change, negative = cytotoxic": "15.5% [at 42.5 µM] (inactive)"},
      {"smiles": "CCN(CC)CCNC(C(=O)OCCC(C)C)c1ccccc1", "note": "(stereo not given)", "viability change, negative = cytotoxic": "0.311% [at 42.5 µM] (inactive)"},
      {"smiles": "O=CNc1ccccc1", "viability change, negative = cytotoxic": "2.46% (inactive)"},
      {"smiles": "Cc1cc(C)c(S(=O)(=O)O)cc1N=Nc1cc(S(=O)(=O)O)c2ccccc2c1O", "Potency": "34.4 µM (active)"},
      {"smiles": "Cc1ccc(C(C)c2ccc(C)c(C)c2)cc1C", "viability change, negative = cytotoxic": "2.25% (inactive)"},
      {"smiles": "NCCCN(CCO)CCO", "viability change, negative = cytotoxic": "-5.26% (inactive)"},
      {"smiles": "CC1(C)CCC(C)(C)c2cc(NC(=O)c3ccc(C(=O)O)cc3)ccc21", "viability change, negative = cytotoxic": "-7.08% [at 42.5 µM] (inactive)"},
      {"smiles": "Cn1c(NCCN(CCO)CCCc2ccc([N+](=O)[O-])cc2)cc(=O)n(C)c1=O", "viability change, negative = cytotoxic": "1.7% [at 42.5 µM] (inactive)"},
      {"smiles": "C=Cc1c(C)c2cc3[nH]c(cc4nc(cc5nc(cc1[nH]2)C(C)=C5CCC(=O)O)C(CCC(=O)O)=C4C)c(C)c3C=C", "viability change, negative = cytotoxic": "-19.7% [at 42.5 µM] (inactive)"},
      {"smiles": "Cc1ccc(C)o1", "viability change, negative = cytotoxic": "3.48% (inactive)"},
      {"smiles": "CC(C)(C)c1cc(CCC(=O)OCC(COC(=O)CCc2cc(C(C)(C)C)c(O)c(C(C)(C)C)c2)(COC(=O)CCc2cc(C(C)(C)C)c(O)c(C(C)(C)C)c2)COC(=O)CCc2cc(C(C)(C)C)c(O)c(C(C)(C)C)c2)cc(C(C)(C)C)c1O", "viability change, negative = cytotoxic": "1.4% [at 42.5 µM] (inactive)"},
      {"smiles": "Oc1ccc2c(c1)OCO2", "viability change, negative = cytotoxic": "-18.4% (inactive)"},
      {"smiles": "O=C(O)Cn1c(C(=O)Nc2nc(-c3ccccc3Cl)cs2)cc2ccccc21", "viability change, negative = cytotoxic": "1.09% [at 42.5 µM] (inactive)"},
      {"smiles": "CC(=O)Nc1ccc(/C=N/NC(N)=S)cc1", "viability change, negative = cytotoxic": "-13.7% [at 42.5 µM] (inactive)"},
      {"smiles": "O=C(CCN1CCN2CCCC2C1)N1c2ccccc2Sc2ccc(Cl)cc21", "note": "(stereo not given)", "viability change, negative = cytotoxic": "-1.3% [at 19 µM] (inactive)"},
      {"smiles": "O=C(O)c1cccc(N(Cc2cccnc2)c2ccc(OC(F)F)c(OC(F)F)c2)c1", "viability change, negative = cytotoxic": "-16.5% (inactive)"},
      {"smiles": "CCOc1cc(OCC)c(C(=O)CCC(=O)O)cc1OCC", "viability change, negative = cytotoxic": "0.798% [at 42.5 µM] (inactive)"},
      {"smiles": "CCCCCC/C=C/C=O", "viability change, negative = cytotoxic": "8.04% (inactive)"},
      {"smiles": "O=C(O)Cc1sc(-c2ccccc2)nc1-c1ccc(Cl)cc1", "viability change, negative = cytotoxic": "7.91% [at 42.5 µM] (inactive)"},
      {"smiles": "CCCCC(CC)COCCCN", "note": "(stereo not given)", "viability change, negative = cytotoxic": "-19.5% (inactive)"},
      {"smiles": "O=C1c2cccc(O)c2C(=O)c2c(O)cc(CO)cc21", "viability change, negative = cytotoxic": "-15.5% (inactive)"},
      {"smiles": "FC(F)(F)C(F)(F)C(F)(F)C(F)(F)C(F)(F)C(F)(F)CCI", "viability change, negative = cytotoxic": "4.08% [at 42.5 µM] (inactive)"},
      {"smiles": "CCN(CC)CCOC(=O)C1(c2ccccc2)CCCC1", "viability change, negative = cytotoxic": "-8.23% [at 42.5 µM] (inactive)"},
      {"smiles": "CCCCOCCOCCOCCOCCO", "viability change, negative = cytotoxic": "5.09% (inactive)"},
      {"smiles": "CCCOc1ccc2nc(NC(=O)OC)[nH]c2c1", "viability change, negative = cytotoxic": "-13.5% [at 42.5 µM] (inactive)"},
      {"smiles": "CCOC(=S)SSC(=S)OCC", "viability change, negative = cytotoxic": "1.43% (inactive)"},
      {"smiles": "O=C(O)COC(=O)Cc1ccccc1Nc1c(Cl)cccc1Cl", "viability change, negative = cytotoxic": "1.41% [at 42.5 µM] (inactive)"},
      {"smiles": "CC(=O)c1ccc2c(c1)[C@H](NC(=O)c1ccc(F)cc1)[C@@H](O)C(C)(C)O2", "viability change, negative = cytotoxic": "-14.5% (inactive)"},
      {"smiles": "NCCCOCCOCCOCCCN", "viability change, negative = cytotoxic": "-23.4% (inactive)"},
      {"smiles": "CC(=O)N(CC(=O)N(C)C)c1ccccc1", "viability change, negative = cytotoxic": "0.216% [at 42.5 µM] (inactive)"},
      {"smiles": "O=c1[nH]cnc2ccccc12", "viability change, negative = cytotoxic": "1.48% (inactive)"},
      {"smiles": "CCCCOC(=O)c1ccccc1C(=O)OCC(CC)CCCC", "note": "(stereo not given)", "viability change, negative = cytotoxic": "-2.01% (inactive)"},
      {"smiles": "CC(C)(C)c1ccc(OCC2CO2)cc1", "note": "(stereo not given)", "viability change, negative = cytotoxic": "-22.9% (inactive)"},
      {"smiles": "C[C@H](CCC(=O)O)[C@H]1CC[C@H]2[C@@H]3[C@H](O)C[C@@H]4C[C@H](O)CC[C@]4(C)[C@H]3CC[C@]12C", "viability change, negative = cytotoxic": "-20.6% (inactive)"},
      {"smiles": "C=CCCCCCC", "viability change, negative = cytotoxic": "0.79% (inactive)"}
    ]}
  ]
}
